Measured values from PubChem BioAssay.
The source made the active and inactive calls. The rule behind the calls is not given here.

What follows are molecules tested against Lethal factor (Bacillus anthracis) (UniProt P15917) (assay: Lethal factor protease inhibitors, Bacillus anthracis, multiplex microsphere cleavage assay, validation set (AID 588461)). Settings: flow cytometry, at 10 µM, stronger effect = higher value.

| SMILES | inhibition |
| --- | --- |
| Cc1ccccc1NC(=O)C1(C)Cc2ccccc2C(=O)O1 (stereo not given) | -0.2% (inactive) |
| C[C@H](NC(=O)C1(c2ccccc2)CCN(C(=O)[C@H]2CSCN2C(=O)OC(C)(C)C)CC1)C(=O)O | -10.5% (inactive) |
| CC(=Nc1ccccc1)C1=C(O)CCCC1=O | -5.7% (inactive) |
| COc1ccc2[nH]c3c(=O)n(/N=C/[C@H]4C(C)C=C(C)CC4C)c(=O)[nH]c3c2c1 (stereo not given in full) | 7.1% (inactive) |
| CCCN(CCC)C(=O)C(CCC(=O)O)NC(=O)c1ccccc1 (stereo not given) | 8.6% (inactive) |
| COc1cc2c(cc1OC)-c1cc(OCc3ccccc3Cl)nc(=O)n1CC2 | 0.1% (inactive) |
| CCc1ccc(/C=C2\SC(=S)N(CCC(=O)N3CCN(C)CC3)C2=O)cc1 | 4.9% (inactive) |
| CCc1cc(C(N)=S)ccn1 | -2.7% (inactive) |
| Cc1cc(C(=O)NC(CC(C)C)C(=O)O)cc(C)c1[N+](=O)[O-] (stereo not given) | -5.7% (inactive) |
| COc1ccc2c(C=O)cn(C)c2c1 | 2.1% (inactive) |
| O=C(Nc1ccccc1)OCC1CCCN2CCCCC12 (stereo not given) | 2.5% (inactive) |
| COc1ccc(-c2csc(-c3cccnc3)n2)cc1C | -5.1% (inactive) |
| CNCCC=C1c2ccccc2CCc2ccccc21 | -5.8% (inactive) |
| Nc1ncnc2c1ncn2C1OC(CO)C(O)C1O (stereo not given) | 2% (inactive) |
| S=C(c1ccc2c(c1)OCO2)N1CCCCC1 | -0.2% (inactive) |
| COc1ccc2cc([C@H](C)C(=O)O)ccc2c1 | -2.6% (inactive) |
| NS(=O)(=O)c1cc2c(cc1Cl)NCNS2(=O)=O | -4.7% (inactive) |
| O=C(Nc1cccc(Oc2c(F)c(F)c(F)c(F)c2F)c1)N1C[C@@H]2C[C@@H](C1)c1cccc(=O)n1C2 | 7.2% (inactive) |
| Cc1cc(C)c2c(CCl)cc(=O)oc2c1 | -3.4% (inactive) |
| COC(=O)c1ccc(C(=O)OC)c(NC(=O)C(C)C)c1 | -1.4% (inactive) |

| SMILES | inhibition |
| --- | --- |
| CCOc1cc(C=O)ccc1OCCSc1ccc(C)cc1 | -3.6% (inactive) |
| CC(C)Cc1ccc(C(C)C(=O)Nc2ccc(O)cc2)cc1 (stereo not given) | -6.8% (inactive) |
| COc1ccc(C2C(=O)c3ccccc3C2=O)cc1 | -3.8% (inactive) |
| CCCc1cc(C(N)=S)ccn1 | -7.7% (inactive) |
| COCCCNc1nc2c([nH]1)c(=O)[nH]c(=O)n2C | 1.3% (inactive) |
| C[C@@H]1CCC[C@H](C)N1NC(=O)c1ccc(Cl)c(S(N)(=O)=O)c1 | -0.8% (inactive) |
| CCOc1ccc(N2C(=O)CNC2=S)cc1 | -3.8% (inactive) |
| C=C1C2(C(=O)Nc3ccc(SC(F)F)cc3)CCC(C2)C1(C)C (stereo not given) | 1.3% (inactive) |
| CS(=O)c1ccccc1O (stereo not given) | -9.2% (inactive) |
| CC(C)(S)[C@@H](N)C(=O)O | 1.1% (inactive) |
| Cc1ccc(/C=N/Nc2nc(C(C)(C)C)cs2)o1 | -6.6% (inactive) |
| COc1cc(OC)c(C(=O)CCCN2CCCC2)c(OC)c1 | -2.6% (inactive) |
| CCNCCC(CCC(C)C)c1ccc2c(c1)OCO2 (stereo not given) | -0.1% (inactive) |
| N#C/C(C(N)=O)=c1/ccc2c(c1)N1C3=C(CCCC3)CC3CCCCC31N=2 (stereo not given) | -2.3% (inactive) |
| C/C=C/Cn1c(SC)nc2c1c(=O)[nH]c(=O)n2C | -3.1% (inactive) |
| CC(=O)Nc1ccc2[nH]c(C)c(CC=C(Cl)Cl)c(=O)c2c1 | -4.2% (inactive) |
| O=C(/C=C/c1ccc(F)cc1)NC(=S)N1CCCCC1c1cccnc1 (stereo not given) | -0.1% (inactive) |
| COC1CCCCC1Nc1ccc(C)c(C)c1 (stereo not given) | -5.5% (inactive) |
| COc1ccc(Cc2noc(CN(C)CC3(N4CCOCC4)CCCCC3)n2)cc1OC | -0.4% (inactive) |
| COc1c(C)cc(C(=O)C2CCCN(Cc3ccc(Oc4ncccn4)cc3)C2)cc1C (stereo not given) | -4.4% (inactive) |
